Assay outcomes from PubChem BioAssay.
Fluor 339 460 – intrinsic fluorescence of library compounds, ex339/em460 – biochemical, MLSMR library, data from DPM-DC assay, artefact control, profiling panel; compound autofluorescence, ex339/em460 nm, NADH buffer; stronger effect = higher value; 1 = no-compound wells, NADH background; fluorescence fold increase at 10 µM; hit rate 5.5% among 65,000;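 active = at 10 µM, mean starting fluorescence two-fold or more over control wells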;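 also: signal is the first read of a kinetic run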
BAP1 block – inhibitors of BAP1 deubiquitinase, primary screen, biochemical, Ub-AMC fluorescence, kinetic; Ubiquitin carboxyl-terminal hydrolase BAP1 (Homo sapiens), Q92560; recombinant BAP1, Ub-AMC hydrolysis fluorescence kinetic; stronger effect = lower value; calls only at 20 µM; hit rate 0.48% among 72,000; AID 436, 2006;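 active = activity remaining at or below 50% of control, provided the compound also passes the data quality filters; inactive = the rest, including low values that fail the filters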;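 also: 100% = DMSO wells rate and 0% = substrate alone blank rate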
Target sequence (Q92560 whole entry, looked up): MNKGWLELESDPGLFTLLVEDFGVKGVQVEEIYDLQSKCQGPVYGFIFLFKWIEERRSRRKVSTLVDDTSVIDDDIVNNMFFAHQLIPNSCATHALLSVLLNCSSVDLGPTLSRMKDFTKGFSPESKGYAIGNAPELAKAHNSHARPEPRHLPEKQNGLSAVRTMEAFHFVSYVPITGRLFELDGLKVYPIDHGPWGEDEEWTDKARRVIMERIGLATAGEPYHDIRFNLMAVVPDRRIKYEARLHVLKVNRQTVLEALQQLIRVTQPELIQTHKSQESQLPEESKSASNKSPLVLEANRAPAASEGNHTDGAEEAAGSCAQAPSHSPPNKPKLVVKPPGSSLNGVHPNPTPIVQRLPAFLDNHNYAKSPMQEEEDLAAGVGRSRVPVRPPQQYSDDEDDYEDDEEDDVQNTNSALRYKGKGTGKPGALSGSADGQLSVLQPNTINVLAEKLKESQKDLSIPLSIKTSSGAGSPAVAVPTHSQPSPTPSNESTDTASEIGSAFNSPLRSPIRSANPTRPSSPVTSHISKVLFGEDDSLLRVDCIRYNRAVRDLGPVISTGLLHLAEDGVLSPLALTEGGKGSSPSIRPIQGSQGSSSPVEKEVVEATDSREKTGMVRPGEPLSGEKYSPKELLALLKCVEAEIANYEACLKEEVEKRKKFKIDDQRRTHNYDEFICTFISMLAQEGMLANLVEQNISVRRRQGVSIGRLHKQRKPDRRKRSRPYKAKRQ
M1 agonist – M1 muscarinic receptor agonists, primary screen, CHO-M1 cells, Fluo-4 calcium, agonist mode. B-score at 10 µM. AID 626, 2007. Fluo-4 calcium fluorescence; stronger effect = higher value. hit rate 3% among 64,000;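 active = fluorescence rise, raw or as B-score row- and column-corrected plate score, outside the 99.7% band of its plate's samples, either direction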
M1 antag – antagonists of rat M1 muscarinic receptor | hit rate 3.4% among 64,000 | AID 628, 2007 | B-score at 10 µM | CHO-M1 cells, Fluo-4 calcium, ACh EC80 antagonist mode; stronger effect = lower value | Muscarinic acetylcholine receptor M1 (Rattus norvegicus), P08482;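 active = calcium fluorescence response, raw or row-and-column corrected B-score, differing from the plate sample mean either way at a set confidence level, mostly lower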
WNV protease inh – inhibitors of WNV NS2B-NS3 protease, primary screen, biochemical, fluorogenic substrate; fluorogenic substrate Ex360/Em465; stronger effect = lower value; z-score (test concentration not listed); hit rate 0.18% among 65,000; Genome polyprotein (West Nile virus), P06935; in the data active = z-score below about -3
Abs 340nm – compound light absorbance at 340 nm, profiling panel, artefact control, biochemical, MLSMR library, data from PS, PMK, MK assays. compound absorbance at 340 nm, fold over control. fold change at 10 µM. 65,000 tested, under 10 active;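 active = at 10 µM dose, initial 340 nm absorbance at least 2 fold that of control wells; inactive = change under 2 fold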;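 also: initial absorbance extrapolated from kinetic A340 decline of NADH oxidation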
M1 antag conf – rat M1 muscarinic receptor antagonists, confirmation, CHO cells, Fluo-4 calcium, duplicate; shares compounds with M1 antag; ACh EC80 antagonism; stronger effect = lower value; calcium response (max-min fluorescence) at 10 µM; hit rate 43% among 1,700;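 active = calcium response below the same-plate mean of wells given acetylcholine alone at its 80%-effect dose, minus 3 SD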;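 also: raw fluorescence intensity difference in arbitrary instrument units and not normalized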
mGluR4 antag – human mGluR4 response to M1 antagonist hits, M1 allosteric modulator project, cell-based, antagonist mode, secondary assay 1; AID 678, 2007; CHO-mGluR4 calcium flux, Fluo-4 fluorescence, glutamate EC80; stronger effect = lower value; hit rate 0.9% among 1,700; fluorescence response (max-min) at 10 µM; shares compounds with M1 antag;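 active = fluorescence response below the plate's average for near-maximal glutamate wells, less 3 SD of those wells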;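 also: raw unnormalized fluorescence span taken in the window right after glutamate addition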
An asterisk follows results filed as active. Compounds with a hit are over-represented: about 9.7% of the library has one in this group of screens.

For O=C(c1nn2c(c1Cl)NC(c1cccs1)CC2C(F)(F)F)N1CCN(C(c2ccccc2)c2ccccc2)CC1 (stereo not given) the results were BAP1 block inactive.
For CC(=O)Oc1ccc2c3c(c(=O)oc2c1)CCC3 the results were BAP1 block inactive.
`CC(=O)c1c(C(C)=O)c(C)n(Cc2ccc3c(c2)OCO3)c1C` gave Fluor 339 460 1, BAP1 block inactive, M1 agonist -1.7, M1 antag -0.12, WNV protease inh -0.19 and Abs 340nm 0.99.
For O=C(Oc1ccccc1)c1ccc(-c2ccccc2)cc1 the results were BAP1 block inactive.
`CCSc1nc2c(c(=O)n1Cc1ccccc1)SC(C)C2` (stereo not given) gave Fluor 339 460 1.1, BAP1 block inactive, M1 agonist 1.1, M1 antag -3.7*, WNV protease inh 1.2, Abs 340nm 1.1, M1 antag conf 373* and mGluR4 antag 245.
COc1ccc2nc(NC(=O)c3cnccn3)sc2c1 was read as Fluor 339 460 1.1, BAP1 block inactive, M1 agonist -1.9, M1 antag -2.7*, WNV protease inh -2, Abs 340nm 1.2, M1 antag conf 616 and mGluR4 antag 171.
`COc1ccc(/C(N)=C/C(=O)C(C)(C)C)cc1` gave Fluor 339 460 1, BAP1 block inactive, M1 agonist -0.57, M1 antag -3.5*, WNV protease inh -0.91, Abs 340nm 1.1, M1 antag conf 554 and mGluR4 antag 216.
Screening COc1ccc(C(=O)c2ccc(OCC(C)C)cc2)cc1 returned BAP1 block inactive.
COc1ccccc1NC(=O)CSc1nnc(CNC(=O)COc2ccc(Cl)cc2)o1 was read as Fluor 339 460 1.1, BAP1 block inactive, M1 agonist -0.027, M1 antag -2.8*, WNV protease inh -1.1, Abs 340nm 1, M1 antag conf 685 and mGluR4 antag 245.
Screening CSC1=Nc2sc3c(c2C2=NCCN12)CC(C)(C)OC3 returned Fluor 339 460 1.1, BAP1 block inactive, M1 agonist 0.48, M1 antag -4.6*, WNV protease inh 0.34, Abs 340nm 1.1, M1 antag conf 420 and mGluR4 antag 178.
O=C(Nc1nccs1)c1ccc2c(c1)C(=O)N(c1ccc(Sc3ccc([N+](=O)[O-])cc3)cc1)C2=O was read as BAP1 block inactive.
O=C1C2C3C=CC(C4CC34)C2C(=O)N1c1cc(C(F)(F)F)ccc1Cl (stereo not given) was read as BAP1 block inactive.
CCOCCCn1c(=S)[nH]c2cc(C(=O)NCCN(CC)CC)ccc2c1=O was read as Fluor 339 460 1, BAP1 block inactive, M1 agonist 0.12, M1 antag -8.8*, WNV protease inh -1.2, Abs 340nm 0.99, M1 antag conf 538 and mGluR4 antag 204.
For O=C(Nc1ccc(F)cc1)c1ccc([N+](=O)[O-])o1 the results were BAP1 block inactive.
For CCCCCn1c2ccccc2c2nc3ccccc3nc21 the results were BAP1 block inactive.
For COc1ccc(OC)c(S(=O)(=O)N2CCC(C(=O)NCc3ccccc3)CC2)c1 the results were Fluor 339 460 1.1, BAP1 block inactive, M1 agonist 0.33, M1 antag 0.45, WNV protease inh 1.3 and Abs 340nm 0.99.
Screening COC(=O)c1ccc(COc2ccc3c(=O)c(-c4ccc(C(=O)OC)o4)c(C)oc3c2)o1 returned BAP1 block inactive.
Screening COC(=O)c1cccc(S(=O)(=O)N2CCC(C)CC2)c1 returned Fluor 339 460 1, BAP1 block inactive, M1 agonist -0.71, M1 antag 0.26, WNV protease inh 0.45 and Abs 340nm 0.98.
For CCN(CC)CCOC(=O)c1ccc(NC(=O)COc2cc(=O)n(CC)c3ccccc23)cc1 the results were Fluor 339 460 1, BAP1 block inactive, M1 agonist 1.2, M1 antag -3.4*, WNV protease inh -0.36, Abs 340nm 0.99, M1 antag conf 576* and mGluR4 antag 184.
CCOC(=O)C1=C(C)NC2=C(C(=O)CC(C)(C)C2)C1c1ccc(OC)c(OC)c1OC (stereo not given) was read as BAP1 block inactive.
Screening CCN(CC)CCOC(=O)c1cccc(Br)c1 returned Fluor 339 460 1.1, BAP1 block inactive, M1 agonist 0.17, M1 antag -4.4*, WNV protease inh 1.6, Abs 340nm 1, M1 antag conf 472* and mGluR4 antag 267.
`COc1ccc(CCNc2oc(COc3ccccc3Cl)nc2C#N)cc1OC` gave Fluor 339 460 1.1, BAP1 block inactive, M1 agonist 1.7, M1 antag -0.82, WNV protease inh 0.34 and Abs 340nm 1.
`CSc1ccccc1N=Cc1nc(-c2ccccc2)oc1O` gave Fluor 339 460 1.1, BAP1 block inactive, M1 agonist -1.5, M1 antag 0.47, WNV protease inh 0.1 and Abs 340nm 1.1.
For CC1CCCN(C(=O)COC(=O)c2n[nH]c3ccccc23)C1 (stereo not given) the results were Fluor 339 460 1.1, BAP1 block inactive, M1 agonist 0.16, M1 antag -9.6*, WNV protease inh 0.72, Abs 340nm 1, M1 antag conf 670 and mGluR4 antag 241.
`Cc1ccc(C)c(NC(=O)C(C)(C)C)c1` gave BAP1 block inactive.
`Cc1ccc(-c2cc(C(=O)NCCCN3CCOCC3)no2)cc1` gave Fluor 339 460 1.1, BAP1 block inactive, WNV protease inh -1.6 and Abs 340nm 1.
